Measured values from PubChem BioAssay.
Calls of active or inactive are those of the source.

Assays:
[1] = E. coli DRC41 culture turbidity changes, primary screen, E. coli filamentation inducer project, strain DRC41, OD650, 48 h (AID 1152);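 further: E. coli MC1000 strain DRC41 lacking acrAB efflux pump and sulA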; details: E. coli DRC41 (acrAB sulA), higher = more signal, called active from +8 up or from −8 down
[2] = small-molecule binders of probe aLefty1, primary screen, biochemical, small-molecule microarray, 635/667 nm fluorescence (AID 1153); details: higher = more signal;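 further: score merges spot fluorescence with signal-to-noise ratio from the scanned slide images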
[3] = PSAC antagonists in infected red cells, primary screen, cell-based, P. falciparum Indochina, OD700, 1 h (AID 1154); details: P. falciparum Indochina infected RBC osmotic lysis, higher = more signal, called active from +8 up or from −8 down
[4] = PSAC antagonists in infected red cells, primary screen, cell-based, P. falciparum Indochina, OD700, 2 h (AID 1155);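 further: lysis reports solute entry through the parasite surface anion channel PSAC; channel blockers reduce lysis of infected cells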; details: P. falciparum Indochina infected erythrocytes, osmotic lysis OD700; higher = more signal, called active from +8 up or from −8 down
[5] = osmotic lysis modulators in infected erythrocytes, primary screen, PSAC antagonist project, cell-based, P. falciparum Indochina, OD700, 3 h (AID 1156); details: higher = more signal, called active from +8 up or from −8 down
[6] = PSAC antagonists in infected red cells, primary screen, cell-based, P. falciparum Indochina, OD700, 18 h (AID 1157); details: P. falciparum Indochina infected erythrocytes, osmotic lysis OD700, 18 h; higher = more signal, called active from +8 up or from −8 down
[7] = modulators of S6 phosphorylation in cells, primary screen, cell-based, A549, cytoblot, luminescence, serum-stimulated (AID 1158); details: A549 phospho-S6 cytoblot, 5 h, higher = more signal;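 further: serum-stimulated A549 lung adenocarcinoma cells; signal is phosphorylated S6 detected by cytoblot immunostaining with HRP secondary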
[8] = biological target: NADPH oxidase 2 (Homo sapiens) (UniProt P04839); test: NOX2-dependent H2O2 signal modulators, primary screen, NOX inhibitor project, cell-based, HEK293-NOX2, PMA-stimulated, Amplex Red fluorescence (AID 1159); details: 45 min, higher = more signal, called active from +8 up or from −8 down; further: test concentration not given here
[9] = biological target: NADPH oxidase 4 (Homo sapiens) (UniProt Q9NPH5); test: NOX4-dependent H2O2 signal modulators, primary screen, NOX inhibitor project, cell-based, HEK293-NOX4, tetracycline-induced, Amplex Red fluorescence (AID 1160); details: 45 min, higher = more signal, called active from +8 up or from −8 down
[10] = biological target: NADPH oxidase 5 (Homo sapiens) (UniProt Q96PH1); test: NOX5-dependent H2O2 signal modulators, primary screen, NOX inhibitor project, cell-based, HEK293-NOX5, Amplex Red fluorescence (AID 1161); details: HEK293-NOX5, ionomycin, 45 min, higher = more signal
Sequence of NADPH oxidase 5 (Homo sapiens) (Q96PH1 whole entry, looked up): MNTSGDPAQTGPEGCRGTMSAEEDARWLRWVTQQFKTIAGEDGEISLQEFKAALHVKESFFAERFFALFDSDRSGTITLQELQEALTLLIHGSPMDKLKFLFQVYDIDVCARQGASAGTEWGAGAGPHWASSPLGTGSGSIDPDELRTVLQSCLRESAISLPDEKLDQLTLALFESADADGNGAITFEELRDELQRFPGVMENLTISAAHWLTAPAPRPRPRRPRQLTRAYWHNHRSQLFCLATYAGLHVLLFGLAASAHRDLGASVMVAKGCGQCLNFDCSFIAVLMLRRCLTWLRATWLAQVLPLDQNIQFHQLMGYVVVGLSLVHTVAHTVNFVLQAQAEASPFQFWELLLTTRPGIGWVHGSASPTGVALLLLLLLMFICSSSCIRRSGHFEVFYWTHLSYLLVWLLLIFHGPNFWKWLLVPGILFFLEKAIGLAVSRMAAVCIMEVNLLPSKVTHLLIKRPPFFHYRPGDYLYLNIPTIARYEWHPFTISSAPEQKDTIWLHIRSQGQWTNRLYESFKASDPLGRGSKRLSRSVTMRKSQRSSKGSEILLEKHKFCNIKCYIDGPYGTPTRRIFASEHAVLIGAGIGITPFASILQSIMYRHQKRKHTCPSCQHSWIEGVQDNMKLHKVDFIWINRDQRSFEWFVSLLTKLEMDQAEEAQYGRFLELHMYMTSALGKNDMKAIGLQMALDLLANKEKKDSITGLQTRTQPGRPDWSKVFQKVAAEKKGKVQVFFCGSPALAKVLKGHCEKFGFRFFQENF

Sequence of NADPH oxidase 4 (Homo sapiens) (Q9NPH5 whole entry, looked up): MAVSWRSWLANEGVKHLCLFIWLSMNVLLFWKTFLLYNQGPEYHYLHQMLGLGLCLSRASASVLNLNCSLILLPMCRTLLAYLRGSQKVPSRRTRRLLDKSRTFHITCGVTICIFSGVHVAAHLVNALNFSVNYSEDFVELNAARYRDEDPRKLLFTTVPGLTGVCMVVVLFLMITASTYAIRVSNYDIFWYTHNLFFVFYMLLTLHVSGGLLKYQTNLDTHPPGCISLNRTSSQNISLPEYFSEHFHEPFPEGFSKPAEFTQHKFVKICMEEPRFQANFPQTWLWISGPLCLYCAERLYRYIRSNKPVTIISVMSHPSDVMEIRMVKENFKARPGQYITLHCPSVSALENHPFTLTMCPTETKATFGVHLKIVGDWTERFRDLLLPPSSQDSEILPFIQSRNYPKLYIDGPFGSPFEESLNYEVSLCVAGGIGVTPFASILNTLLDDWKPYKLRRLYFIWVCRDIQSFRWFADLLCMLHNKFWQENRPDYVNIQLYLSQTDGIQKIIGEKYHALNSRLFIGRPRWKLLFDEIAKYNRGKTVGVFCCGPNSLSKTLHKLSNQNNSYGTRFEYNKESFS
Sequence of NADPH oxidase 2 (Homo sapiens) (P04839 whole entry, looked up): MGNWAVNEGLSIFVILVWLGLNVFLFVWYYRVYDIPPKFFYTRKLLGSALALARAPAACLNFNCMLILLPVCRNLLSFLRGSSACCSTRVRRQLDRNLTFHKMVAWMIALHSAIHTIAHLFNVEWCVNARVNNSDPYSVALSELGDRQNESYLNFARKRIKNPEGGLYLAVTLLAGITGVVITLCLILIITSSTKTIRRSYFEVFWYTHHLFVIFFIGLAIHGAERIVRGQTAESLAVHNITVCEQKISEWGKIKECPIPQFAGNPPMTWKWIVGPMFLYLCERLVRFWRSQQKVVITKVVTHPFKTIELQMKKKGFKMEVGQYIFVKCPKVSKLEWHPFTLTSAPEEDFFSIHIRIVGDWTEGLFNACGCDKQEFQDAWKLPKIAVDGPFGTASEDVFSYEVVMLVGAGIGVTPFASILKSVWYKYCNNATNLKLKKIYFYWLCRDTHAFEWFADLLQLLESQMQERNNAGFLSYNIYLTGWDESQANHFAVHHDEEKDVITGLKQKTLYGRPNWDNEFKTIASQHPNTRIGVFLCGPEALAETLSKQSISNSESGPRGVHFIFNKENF

Row | Compound | z-score [1] | composite z-score [2] | z-score [3] | z-score [4] | z-score [5] | z-score [6] | z-score [7] | z-score [8] | z-score [9] | z-score [10]
1 | CS(=O)(=O)CCOC(=O)C1=CC(CCCO)=CC(C2CC2)N(Cc2sc3ccccc3c2Cl)C=C1C(=O)OCCS(C)(=O)=O (stereo not given) | -0.406 (inactive) | 0.52 | 12.8 (active) | 2.13 (inactive) | 0.978 (inactive) | 1.41 (inactive) | 0.248 | -0.739 (inactive) | -0.315 (inactive) | -1.11
2 | CO[C@H]1O[C@H](CO)[C@@H](OC(=O)Nc2ccccc2)[C@@H]2OC(=O)[C@@H](Cc3ccccc3)C/C=C/C[C@H](Cc3ccccc3)C(=O)O[C@@H]12 | 0.364 (inactive) | -0.093 | 0.131 (inactive) | 0.162 (inactive) | 0.288 (inactive) | 0.0794 (inactive) | -0.0813 | -2.79 (inactive) | -0.266 (inactive) | -1.3
3 | CC(C)N1C(=O)[C@@]2(Cc3ccccc31)c1ccccc1C(=O)N(Cc1ccccc1)[C@H]2c1ccc(CO)cc1 | 0.882 (inactive) | -0.211 | 0.117 (inactive) | 0.945 (inactive) | 0.146 (inactive) | 0.328 (inactive) | -0.274 | -1.11 (inactive) | -0.462 (inactive) | -0.601
4 | CCCCCCCCCCC(O)C1C=CC2C(=O)N(C)C(=O)C2N1Nc1ccccc1 (stereo not given) | -2.27 (inactive) | -0.206 | 8.71 (active) | 3.03 (inactive) | 0.156 (inactive) | 2.84 (inactive) | -1.28 | -0.433 (inactive) | -4.22 (inactive) | -1.7
5 | CCOC(=O)C[C@H]1[C@H](OC(=O)c2cc3ccccc3oc2=O)[C@@H](NC(=O)c2ccc(-c3ccccc3)cc2)c2cc(OCCCO)ccc2N1C(=O)Cc1ccc(OC)cc1 | -0.601 (inactive) | -0.0162 | 20.3 (active) | 5.12 (inactive) | 0.557 (inactive) | 1.04 (inactive) | -0.192 | 1.38 (inactive) | 1.08 (inactive) | 1.23
6 | CCCCC(=C=CC[C@H](O)c1ccccc1OCCO)CCO | -0.0046 (inactive) | -0.245 | 4.53 (inactive) | 0.626 (inactive) | -0.0542 (inactive) | 0.331 (inactive) | -0.401 | -0.732 (inactive) | -0.145 (inactive) | -1.55
7 | CCCCCCc1nc(Cc2cc(OC)c(OC)c(OC)c2)c(C)c2c1[Si](C(C)C)(C(C)C)OC2 | 1.41 (inactive) | -0.0547 | 2.71 (inactive) | -0.23 (inactive) | 0.906 (inactive) | -0.471 (inactive) | 2.51 | -0.25 (inactive) | -0.588 (inactive) | -2.37
8 | CC(C)c1ccc(NN2C(C(O)C(C)c3ccccc3)C=CC3C(=O)N(c4ccccc4)C(=O)C32)cc1 (stereo not given) | -1.78 (inactive) | 1.24 | 0.187 (inactive) | 0.433 (inactive) | 0.215 (inactive) | 0.998 (inactive) | -1.44 | -0.818 (inactive) | -2.63 (inactive) | -4.03
9 | [N-]=[N+]=Nc1ccccc1C[C@]1(C(=O)N2CCCCC2)N=C(c2ccc(OCCCO)cc2)O[C@H]1c1ccccc1 | 0.699 (inactive) | 0.179 | 18 (active) | 4.52 (inactive) | 3.48 (inactive) | 1.87 (inactive) | -0.0985 | -1.76 (inactive) | -0.593 (inactive) | -1.68
10 | CC[C@@H](O[Si](C#C[Si](C(C)C)(C(C)C)C(C)C)(C(C)C)C(C)C)c1cn([C@H](C)c2ccccc2)nn1 | 0.854 (inactive) | -0.0601 | 0.4 (inactive) | 0.209 (inactive) | -0.969 (inactive) | 0.582 (inactive) | -0.711 | -0.0103 (inactive) | -0.507 (inactive) | 0.0572
11 | CCCC[C@@H](O)C1=C(C)Cn2c(=O)n(-c3ccccc3)c(=O)n2[C@H]1CO | 3.02 (inactive) | -0.414 | -0.262 (inactive) | -0.957 (inactive) | -0.0398 (inactive) | -2.37 (inactive) | 0.916 | -0.943 (inactive) | 0.216 (inactive) | 0.616
12 | COC(=O)C1=CC(c2ccc(CO)cc2)=CC(C2CC2)N(Cc2cc3c(cc2Br)OCO3)C=C1C(=O)OC (stereo not given) | -0.938 (inactive) | 0.3 | 10.6 (active) | 0.856 (inactive) | 0.954 (inactive) | 0.572 (inactive) | -0.625 | -0.853 (inactive) | -0.385 (inactive) | 0.857
13 | COC(=O)C(CC#Cc1ccc2c(c1)[C@]1(C(=O)N2)[C@H](C(=O)N2CCCCCCC2)[C@H]2C(=O)O[C@H](c3ccccc3)[C@H](c3ccccc3)N2[C@@H]1c1ccc(OCCO)cc1)C(=O)OC | -0.215 (inactive) | 3.14 | 13.7 (active) | 2.51 (inactive) | -5.71 (inactive) | 0.588 (inactive) | -0.779 | 0.985 (inactive) | 0.827 (inactive) | 1.6
14 | Cc1ccc(S[C@]2(C(=O)NC(C)C)CC(=O)N(Cc3ccccc3)[C@@H]2c2ccc(CO)cc2)cc1 | 1.33 (inactive) | 0.082 | 1.66 (inactive) | -0.709 (inactive) | -0.379 (inactive) | -0.581 (inactive) | 1.46 | -0.101 (inactive) | 0.0692 (inactive) | -0.771
15 | COC(=O)[C@@]1(Cc2ccc(F)cc2)[C@H]2c3cc(C(=O)N(C)C)n(Cc4cccc5ccccc45)c3C[C@H]2CN1C(=O)c1ccccc1 | -1.92 (inactive) | 0.0568 | 8.44 (active) | 1.29 (inactive) | 1.07 (inactive) | 1.28 (inactive) | -0.779 | 0.105 (inactive) | -3.8 (inactive) | 0.592
16 | CCOC(=O)C=C1C[C@@H](c2cccc([N+](=O)[O-])c2)O[C@@H](c2cccc([N+](=O)[O-])c2)O1 | -0.546 (inactive) | 1.21 | 1.65 (inactive) | 1.11 (inactive) | -0.481 (inactive) | 0.66 (inactive) | -0.125 | 0.325 (inactive) | 0.481 (inactive) | 1.28
17 | CCCCCN1CC=CC23O[C@@H]4/C=C\CCCOC(=O)C4[C@H]2C(=O)N(CCCCCO)[C@@H]3C1=O (stereo not given in full) | 1.83 (inactive) | -0.255 | 0.46 (inactive) | -0.618 (inactive) | -1.29 (inactive) | -1.27 (inactive) | -0.0754 | 0.834 (inactive) | 0.0699 (inactive) | 1.41
18 | O=C1O[C@H](c2ccccc2)[C@H](c2ccccc2)N2[C@H]1[C@@H](C(=O)O)[C@]1(C(=O)Nc3ccccc31)[C@H]2c1ccc(OCCO)cc1 | 0.368 (inactive) | 0.183 | 3.81 (inactive) | 0.173 (inactive) | -0.776 (inactive) | 0.124 (inactive) | -0.412 | 0.388 (inactive) | 1.09 (inactive) | 0.958
19 | COc1ccc([Si](C)(C)[C@@H]2[C@@H](CC(=O)N3Cc4ccccc4C[C@H]3CO)O[C@]3(C(=O)N(Cc4ccc(I)cc4)c4ccccc43)[C@H]2C)cc1 | 1.35 (inactive) | 0.0063 | 4.93 (inactive) | 1.98 (inactive) | 2.47 (inactive) | 1.21 (inactive) | 0.192 | 1.19 (inactive) | 1.15 (inactive) | 0.652
20 | COc1ccc(C#Cc2ccc3c(c2)[C@]2(C(=O)N3)[C@H](c3ccccc3OCCO)N3[C@H](c4ccccc4)[C@H](c4ccccc4)OC(=O)[C@H]3[C@@H]2C(=O)NC[C@H](O)c2ccccc2)cc1 | 1.21 (inactive) | 0.0147 | 1.71 (inactive) | 1.71 (inactive) | 0.0857 (inactive) | 1.2 (inactive) | 0.138 | 1.78 (inactive) | 0.243 (inactive) | 1.32
21 | CCCCN1CC=CC23O[C@@H]4/C=C\CCCOC(=O)C4[C@H]2C(=O)N(CCCCCCO)[C@@H]3C1=O (stereo not given in full) | 2.36 (inactive) | 0.0927 | 1.81 (inactive) | -0.88 (inactive) | -0.75 (inactive) | -0.945 (inactive) | 3.08 | 0.873 (inactive) | 0.0146 (inactive) | 1.84
22 | COc1ccc(C(=O)Nc2ccc(CN3C(=O)[C@]4(O[C@H](CC(=O)N(CCO)Cc5ccccc5)[C@@H]([Si](C)(C)c5ccc(OC)cc5)[C@@H]4C)c4ccccc43)cc2)cc1 | 0.863 (inactive) | -0.142 | 4.94 (inactive) | 1.89 (inactive) | 0.439 (inactive) | 1.02 (inactive) | 0.383 | 0.658 (inactive) | 0.801 (inactive) | 3.23
23 | C=C(C(=O)CC[C@@H](OC(=O)c1ccccc1-c1ccccc1C(=O)O)c1ccc(OCCO)cc1)C(C)C | -0.383 (inactive) | 0.312 | 13.6 (active) | 1.37 (inactive) | 1.2 (inactive) | 0.405 (inactive) | -0.26 | 1.43 (inactive) | 0.123 (inactive) | -1.3
24 | C=CCNC(=O)[C@@H]1[C@H]2C(=O)O[C@H](c3ccccc3)[C@H](c3ccccc3)N2[C@H](c2ccc(OCCO)cc2)[C@@]12C(=O)N(C(=O)OCCOC)c1ccccc12 | 0.127 (inactive) | 0.258 | 3.15 (inactive) | 1.27 (inactive) | -0.947 (inactive) | 0.442 (inactive) | -0.296 | 0.406 (inactive) | 0.789 (inactive) | -0.0693
25 | [N-]=[N+]=Nc1ccccc1C[C@@]1(C(=O)NCC(O)CO)N=C(c2ccc(OCCCO)cc2)O[C@@H]1c1ccccc1N=[N+]=[N-] (stereo not given in full) | -0.193 (inactive) | -0.281 | 30.3 (active) | 29.2 (active) | 0.0029 (inactive) | 8.12 (active) | 0.191 | -1.55 (inactive) | 0.776 (inactive) | 1.85
26 | [N-]=[N+]=Nc1ccccc1C[C@]1(C(N)=O)COC(c2ccc(OCCCO)cc2)=N1 | -0.142 (inactive) | 0.146 | 24.7 (active) | 9.16 (active) | 1.56 (inactive) | 0.0294 (inactive) | 1.84 | -2.14 (inactive) | -1.48 (inactive) | -2.48
